# “And” between values parts separate entries of the source, which are not always exact repeats. Equal values may be shown once. The source made the active and inactive calls. Unless noted, the rule behind the calls is not given here.
# How the values were obtained:
# [1] = test system: Wnt5a (protein binding on small-molecule microarray); test: Wnt5a binders on small-molecule microarray, primary screen, biophysical, 635/667 nm fluorescence (AID 1142); conditions: 635 nm fluorescence, higher = more signal;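 note: fluorescence read at 667 nm with signal to noise per printed feature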
# [2] = cell viability in Huh7 cells, primary screen, cytotoxicity control for HCV replication inhibitor project, CellTiter-Glo luminescence, basal, 48 h (AID 1143); conditions: Huh7 HCV replicon, higher = more signal, called active from +8 up or from −8 down;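 note: Huh7 hepatoma cells carrying a hepatitis C replication reporter with no stimulus; test concentration not given here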
# [3] = P. aeruginosa biofilm formation inhibitors, primary screen, PAO1 strain, BacTiter-Glo luminescence, LB-PBS (AID 1144); conditions: 12 h, higher = more signal
# [4] = CREB reporter modulators without forskolin, primary screen, cell-based, PC12, CRE-LacZ reporter, unstimulated (AID 1145); conditions: no forskolin, luminescence, 4.5 h, higher = more signal, called active from +8 up or from −8 down
# [5] = CREB reporter modulators under forskolin, primary screen, cell-based, PC12, CRE-LacZ reporter, forskolin-stimulated (AID 1146); conditions: luminescence, 4.5 h, higher = more signal, called active from +8 up or from −8 down;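 note: PC12 cells with 6xCRE LacZ reporter stimulated by forskolin 10 µM; beta-galactosidase reporter signal reflecting CREB driven transcription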
# [6] = target: Streptavidin (Streptomyces avidinii) (UniProt P22629); test: streptavidin binders on small-molecule microarray, primary screen, artefact control for SMM compound annotation, biophysical, 635/667 nm fluorescence (AID 1147); conditions: streptavidin binding, higher = more signal;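 note: signal reflects streptavidin binding to arrayed compounds as a control protein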
# [7] = small-molecule binders of probe aInhba, primary screen, biochemical, small-molecule microarray, 635/667 nm fluorescence (AID 1148); conditions: higher = more signal;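 note: score merges 667nm spot fluorescence with signal-to-noise for antibody binding to printed compounds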
# [8] = target: Torsin-1A (Homo sapiens) (UniProt O14656); test: torsin A binders from cell lysate, primary screen, small-molecule microarray, wild-type, 635/667 nm (AID 1149); conditions: COS7 hTOR1A-WT lysate, 635 nm fluorescence, higher = more signal
# [9] = target: Torsin-1A (Homo sapiens) (UniProt O14656); test: small-molecule binders of mutant TOR1A in lysate, primary screen, cell lysate, small-molecule microarray, COS7 lysate, 635/667 nm fluorescence (AID 1150); conditions: COS7 hTOR1A mutant lysate, 635 nm fluorescence, higher = more signal;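 note: score pools 667 nm emission and signal to noise measuring lysate protein binding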
# [10] = test system: Sonic hedgehog protein (Shh); test: small-molecule binders of Shh protein, primary screen, biochemical, small-molecule microarray, 635/667 nm fluorescence (AID 1151); conditions: small-molecule microarray binding, 635 nm fluorescence; higher = more signal;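 note: Shh protein binding to compounds spotted on small-molecule microarray slides; score combines spot fluorescence intensity with signal-to-noise across triplicate slides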
# [11] = E. coli DRC41 culture turbidity changes, primary screen, E. coli filamentation inducer project, strain DRC41, OD650, 48 h (AID 1152);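 note: E. coli MC1000 strain DRC41 lacking acrAB efflux pump and sulA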; conditions: E. coli DRC41 (acrAB sulA), higher = more signal, called active from +8 up or from −8 down
# [12] = small-molecule binders of probe aLefty1, primary screen, biochemical, small-molecule microarray, 635/667 nm fluorescence (AID 1153); conditions: higher = more signal;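 note: score merges spot fluorescence with signal-to-noise ratio from the scanned slide images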
# [13] = PSAC antagonists in infected red cells, primary screen, cell-based, P. falciparum Indochina, OD700, 1 h (AID 1154); conditions: P. falciparum Indochina infected RBC osmotic lysis, higher = more signal, called active from +8 up or from −8 down
# [14] = PSAC antagonists in infected red cells, primary screen, cell-based, P. falciparum Indochina, OD700, 2 h (AID 1155);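 note: lysis reports solute entry through the parasite surface anion channel PSAC; channel blockers reduce lysis of infected cells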; conditions: P. falciparum Indochina infected erythrocytes, osmotic lysis OD700; higher = more signal, called active from +8 up or from −8 down
# [15] = osmotic lysis modulators in infected erythrocytes, primary screen, PSAC antagonist project, cell-based, P. falciparum Indochina, OD700, 3 h (AID 1156); conditions: higher = more signal, called active from +8 up or from −8 down
# [16] = PSAC antagonists in infected red cells, primary screen, cell-based, P. falciparum Indochina, OD700, 18 h (AID 1157); conditions: P. falciparum Indochina infected erythrocytes, osmotic lysis OD700, 18 h; higher = more signal, called active from +8 up or from −8 down
# [17] = modulators of S6 phosphorylation in cells, primary screen, cell-based, A549, cytoblot, luminescence, serum-stimulated (AID 1158); conditions: A549 phospho-S6 cytoblot, 5 h, higher = more signal;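 note: serum-stimulated A549 lung adenocarcinoma cells; signal is phosphorylated S6 detected by cytoblot immunostaining with HRP secondary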
# [18] = target: NADPH oxidase 2 (Homo sapiens) (UniProt P04839); test: NOX2-dependent H2O2 signal modulators, primary screen, NOX inhibitor project, cell-based, HEK293-NOX2, PMA-stimulated, Amplex Red fluorescence (AID 1159); conditions: 45 min, higher = more signal, called active from +8 up or from −8 down; note: test concentration not given here
# [19] = target: NADPH oxidase 4 (Homo sapiens) (UniProt Q9NPH5); test: NOX4-dependent H2O2 signal modulators, primary screen, NOX inhibitor project, cell-based, HEK293-NOX4, tetracycline-induced, Amplex Red fluorescence (AID 1160); conditions: 45 min, higher = more signal, called active from +8 up or from −8 down
# [20] = target: NADPH oxidase 5 (Homo sapiens) (UniProt Q96PH1); test: NOX5-dependent H2O2 signal modulators, primary screen, NOX inhibitor project, cell-based, HEK293-NOX5, Amplex Red fluorescence (AID 1161); conditions: HEK293-NOX5, ionomycin, 45 min, higher = more signal
# NADPH oxidase 5 (Homo sapiens), sequence (Q96PH1 whole entry, looked up): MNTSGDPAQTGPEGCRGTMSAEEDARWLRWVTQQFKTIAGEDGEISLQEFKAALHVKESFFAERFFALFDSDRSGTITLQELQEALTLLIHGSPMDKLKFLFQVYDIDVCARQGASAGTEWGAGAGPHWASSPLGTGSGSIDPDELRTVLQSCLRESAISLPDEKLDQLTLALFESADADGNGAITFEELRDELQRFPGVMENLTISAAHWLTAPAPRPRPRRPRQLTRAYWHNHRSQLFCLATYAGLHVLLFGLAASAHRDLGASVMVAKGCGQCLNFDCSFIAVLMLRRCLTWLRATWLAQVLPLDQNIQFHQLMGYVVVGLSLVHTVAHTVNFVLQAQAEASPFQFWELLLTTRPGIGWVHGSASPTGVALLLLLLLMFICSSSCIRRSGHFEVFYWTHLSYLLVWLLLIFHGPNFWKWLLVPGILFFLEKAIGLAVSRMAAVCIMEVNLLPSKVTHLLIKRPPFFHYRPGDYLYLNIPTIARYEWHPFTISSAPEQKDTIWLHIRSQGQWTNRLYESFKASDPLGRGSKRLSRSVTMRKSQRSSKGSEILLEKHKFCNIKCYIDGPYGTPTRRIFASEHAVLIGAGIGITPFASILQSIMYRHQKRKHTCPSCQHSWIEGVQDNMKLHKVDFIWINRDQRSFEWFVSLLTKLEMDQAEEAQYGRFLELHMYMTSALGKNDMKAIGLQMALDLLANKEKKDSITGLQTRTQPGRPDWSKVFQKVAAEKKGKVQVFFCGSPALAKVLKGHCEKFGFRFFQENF
# Torsin-1A (Homo sapiens), sequence (O14656 whole entry, looked up): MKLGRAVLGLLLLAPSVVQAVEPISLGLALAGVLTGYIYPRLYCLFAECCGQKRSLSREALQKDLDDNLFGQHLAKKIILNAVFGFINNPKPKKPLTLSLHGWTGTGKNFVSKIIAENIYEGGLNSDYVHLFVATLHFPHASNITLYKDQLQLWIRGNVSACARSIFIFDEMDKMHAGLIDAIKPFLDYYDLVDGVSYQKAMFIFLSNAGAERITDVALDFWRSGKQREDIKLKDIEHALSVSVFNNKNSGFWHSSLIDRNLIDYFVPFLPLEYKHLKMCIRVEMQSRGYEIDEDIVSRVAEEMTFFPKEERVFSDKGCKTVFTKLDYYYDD
# NADPH oxidase 2 (Homo sapiens), sequence (P04839 whole entry, looked up): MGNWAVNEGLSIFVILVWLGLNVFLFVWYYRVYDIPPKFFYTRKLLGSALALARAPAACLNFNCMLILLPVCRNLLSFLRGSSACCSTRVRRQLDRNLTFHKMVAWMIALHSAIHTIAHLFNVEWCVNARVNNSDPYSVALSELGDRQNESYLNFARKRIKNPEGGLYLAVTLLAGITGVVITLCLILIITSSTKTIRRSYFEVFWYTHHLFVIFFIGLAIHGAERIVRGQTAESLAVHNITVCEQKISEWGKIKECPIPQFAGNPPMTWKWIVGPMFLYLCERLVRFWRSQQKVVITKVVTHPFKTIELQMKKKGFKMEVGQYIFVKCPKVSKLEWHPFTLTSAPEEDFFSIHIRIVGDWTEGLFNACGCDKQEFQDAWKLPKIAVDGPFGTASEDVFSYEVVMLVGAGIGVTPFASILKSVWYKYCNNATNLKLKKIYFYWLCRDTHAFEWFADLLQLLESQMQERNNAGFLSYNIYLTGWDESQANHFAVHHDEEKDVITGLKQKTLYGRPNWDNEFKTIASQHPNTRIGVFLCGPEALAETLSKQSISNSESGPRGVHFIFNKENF
# NADPH oxidase 4 (Homo sapiens), sequence (Q9NPH5 whole entry, looked up): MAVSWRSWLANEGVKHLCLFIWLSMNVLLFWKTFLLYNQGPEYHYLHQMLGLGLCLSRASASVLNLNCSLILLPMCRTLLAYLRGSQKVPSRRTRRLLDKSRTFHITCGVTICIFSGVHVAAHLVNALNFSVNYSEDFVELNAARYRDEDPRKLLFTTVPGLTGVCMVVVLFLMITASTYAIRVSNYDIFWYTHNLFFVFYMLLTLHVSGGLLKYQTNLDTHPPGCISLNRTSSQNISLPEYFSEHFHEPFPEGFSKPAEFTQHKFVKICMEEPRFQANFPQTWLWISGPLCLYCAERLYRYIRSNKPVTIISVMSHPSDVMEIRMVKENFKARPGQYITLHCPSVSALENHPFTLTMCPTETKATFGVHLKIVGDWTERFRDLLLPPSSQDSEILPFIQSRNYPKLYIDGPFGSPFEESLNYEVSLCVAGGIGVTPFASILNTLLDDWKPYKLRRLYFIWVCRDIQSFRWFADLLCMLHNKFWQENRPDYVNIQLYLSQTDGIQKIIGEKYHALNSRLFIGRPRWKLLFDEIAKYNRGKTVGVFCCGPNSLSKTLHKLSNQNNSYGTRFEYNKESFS
# Streptavidin (Streptomyces avidinii), sequence (P22629 whole entry, looked up): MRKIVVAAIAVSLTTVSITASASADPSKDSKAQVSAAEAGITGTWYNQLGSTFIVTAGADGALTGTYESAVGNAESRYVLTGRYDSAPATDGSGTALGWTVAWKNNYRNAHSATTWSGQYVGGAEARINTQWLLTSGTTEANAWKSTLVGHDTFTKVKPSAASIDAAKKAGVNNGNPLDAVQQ
Compound,composite z-score [1],z-score [2],z-score [3],z-score [4],z-score [5],composite z-score [6],composite z-score [7],composite z-score [8],composite z-score [9],composite z-score [10],z-score [11],composite z-score [12],z-score [13],z-score [14],z-score [15],z-score [16],z-score [17],z-score [18],z-score [19],z-score [20]
COC(=O)c1c2oc(c1C(=O)OC)C(=O)N[C@@H](Cc1ccccc1)Cn1cc(nn1)C1(CCCCC1)NC(=O)N[C@H](CO)CC2,0.547 and 0.189,-0.237 (inactive) and -0.109 (inactive),-1.23 (inactive) and -0.509 (inactive),0.484 (inactive) and 3.25 (inactive),-0.635 (inactive) and -0.0904 (inactive),0.216 and 0.517,0.271 and -0.103,0.212 and 0.403,-0.0506 and 0.489,1.28 and 0.781,2.62 (inactive) and 1.74 (inactive),0.391 and 0.0455,1.36 (inactive) and 4.41 (inactive),0.431 (inactive) and 1.49 (inactive),0.557 (inactive) and 0.593 (inactive),0.454 (inactive) and 0.801 (inactive),0.427 and 0.173,0.432 (inactive) and 0.428 (inactive),1.67 (inactive) and -1.49 (inactive),0.922 and -2.52
CC(CO)N1C(=O)[C@@H]2C3C(=O)OCCC=C[C@H]3OC23C=CCN(c2ccc4ccccc4c2)C(=O)[C@@H]13 (stereo not given in full),-0.758 and -0.416,0.0425 (inactive) and 0.0276 (inactive),0.87 (inactive) and 1.11 (inactive),0.199 (inactive) and 0.756 (inactive),-0.345 (inactive) and 0.0714 (inactive),-0.809 and -0.937,-0.0933 and -0.584,-1.95 and -1.75,-1.23 and -1.14,0.0707 and -0.262,-0.562 (inactive) and -0.929 (inactive),-0.0015 and -0.673,3.31 (inactive) and 4.57 (inactive),1.28 (inactive) and 0.577 (inactive),1.18 (inactive) and 0.724 (inactive),0.652 (inactive) and 0.282 (inactive),-0.631 and -0.363,1.68 (inactive) and 1.25 (inactive),0.411 (inactive) and 1.05 (inactive),2.69 and 2.08
CC(CO)N1C(=O)[C@@H]2C3C(=O)OCCC=C[C@H]3OC23C=CCN(C(C)(C)C)C(=O)[C@@H]13 (stereo not given in full),-0.221 and 0.386,1.18 (inactive) and -0.0534 (inactive),1.02 (inactive) and 1.16 (inactive),-0.0859 (inactive) and -0.903 (inactive),-0.596 (inactive) and 0.158 (inactive),-1.5 and -0.476,-0.206 and 0.188,-0.0147 and 0.756,-0.0948 and 0.346,0.0735 and 0.915,-0.745 (inactive) and -0.506 (inactive),-0.224 and 0.227,0.901 (inactive) and 1.86 (inactive),-0.27 (inactive) and 0.449 (inactive),1.02 (inactive) and 0.409 (inactive),0.406 (inactive) and 0.112 (inactive),1.11 and -0.113,0.793 (inactive) and 1.49 (inactive),0.0644 (inactive) and 0.425 (inactive),1.96 and 2.84
CN1C(=O)C2CC=C([C@H]3Oc4ccccc4S(=O)(=O)N4CCC[C@@H]34)CC2C1=O (stereo not given in full),-0.0808 and 0.53,0.0836 (inactive) and -0.243 (inactive),-0.129 (inactive) and -0.419 (inactive),-1.32 (inactive) and -0.327 (inactive),0.123 (inactive) and 0.707 (inactive),-0.0329 and -0.212,-0.0963 and -0.0874,-0.0871 and -0.296,0.075 and -0.165,-0.306 and -0.272,-0.92 (inactive) and -0.225 (inactive),-0.186 and -0.193,0.35 (inactive) and 0.829 (inactive),0.542 (inactive) and 0.41 (inactive),-0.0363 (inactive) and 0.15 (inactive),0.354 (inactive) and 0.133 (inactive),-0.395 and -0.53,0.514 (inactive) and -0.289 (inactive),-1.36 (inactive) and -1.47 (inactive),-1.31 and -1.46
CC(C)OC(=O)C=C1C[C@@H](c2cccc(C(F)(F)F)c2)O[C@@H](c2cccc(C(F)(F)F)c2)O1,0.0895 and -0.51,-0.53 (inactive) and -2.72 (inactive),-0.539 (inactive) and 0.216 (inactive),-0.284 (inactive) and 0.379 (inactive),-0.126 (inactive) and 1.11 (inactive),0.0863 and 0.0717,-0.0313 and -0.2,0.704 and 2.6,1.17 and 0.366,-0.0088 and -0.758,-0.599 (inactive) and -0.778 (inactive),-0.0518 and -0.371,2.3 (inactive),0.707 (inactive) and 1.02 (inactive),0.192 (inactive) and -0.365 (inactive),0.613 (inactive) and 0.561 (inactive),0.156 and -0.463,-0.112 (inactive) and 0.194 (inactive),-1.2 (inactive) and -0.65 (inactive),-1.3 and -0.324
C=C[C@@H](OC)[C@H](O)c1ccc(OC)c(O)c1,0.192 and -0.0615,-0.825 (inactive) and 1.07 (inactive),0.729 (inactive),0.441 (inactive) and -0.142 (inactive),0.0793 (inactive) and -1.37 (inactive),-0.964 and -1.77,-0.281 and -0.306,0.059 and -0.285,-0.242 and -0.089,0.439 and -0.117,0.232 (inactive) and 1.81 (inactive),0.235 and -0.328,0.61 (inactive) and -0.257 (inactive),0.436 (inactive) and -1.63 (inactive),-0.28 (inactive) and -1.54 (inactive),0.328 (inactive) and -2.34 (inactive),0.138 and 0.185,-2.35 (inactive) and -2.11 (inactive),-0.998 (inactive) and -1.12 (inactive),-1.51 and -0.778
